A number with no mark means an inactive call. For part of these data: Results with a measured potency or affinity are listed apart. Activity calls are given as the source filed them. No rule for the calls is given here.
Experiments:
[1] = Ebola virus entry assay, green fluorescence channel
[2] = Ebola virus entry assay, blue channel fluorescence
[3] = Ebola virus entry assay, ratio channel
[4] = Ebola virus entry assay, reporter ratio channel; Channel type: primary
For efficacy in this document: 0% is about no effect.

SMILES | efficacy [1] [%] | AC50 [2] | AC50 [3] | AC50 [4] | outcome [3] | outcome [2] | outcome [4]
CCN(CC)CCCC(C)Nc1c2ccc(Cl)cc2nc2ccc(OC)cc12 (centres undefined) | 40.6 | 25.1 µM (active) | 25.1 µM (active) | 25.1 µM (active) |  |  | 
CN1CCN(C2=Nc3ccccc3Sc3ccc(Cl)cc32)CC1 | 66 | 39.8 µM (active) |  | 39.8 µM (active) | inactive |  | 
Cc1cccc(N(C)C(=S)Oc2ccc3c(c2)CCC3)c1 | 64.2 | 39.8 µM (active) |  | 39.8 µM (active) | inactive |  | 
CCCCNc1ccc(C(=O)OCCN(C)C)cc1 | 66.1 | 20 µM (active) | 28.2 µM (active) | 28.2 µM (active) |  |  | 
CC(C)(C)c1ccc(C(=O)CCCN2CCC(OC(c3ccccc3)c3ccccc3)CC2)cc1 | 47.5 | 7.94 µM (active) | 8.91 µM (active) | 8.91 µM (active) |  |  | 
CN(C)CCN(Cc1ccc(Cl)cc1)c1ccccn1 | 58.3 | 17.8 µM (active) | 14.1 µM (active) | 14.1 µM (active) |  |  | 
CCCCCCCCCCCC[N+](C)(C)Cc1ccccc1 | -253 | 22.4 µM (active) | 2.51 µM (active) | 2.51 µM (active) |  |  | 
CCC(C(=O)OCCN1CCOC(c2ccccc2)C1C)c1ccccc1 (centres undefined) | 88.5 | 22.4 µM (active) | 28.2 µM (active) | 28.2 µM (active) |  |  | 
CCCCOc1cc(C(=O)NCCN(CC)CC)c2ccccc2n1 | 119 | 12.6 µM (active) | 10 µM (active) | 10 µM (active) |  |  | 
O=C(CCCN1CCC(O)(c2cccc(C(F)(F)F)c2)CC1)c1ccc(F)cc1 | 61.9 | 25.1 µM (active) | 20 µM (active) | 20 µM (active) |  |  | 
CN1CCC(=C2c3ccccc3CCc3cccnc32)CC1 | 39.6 | 22.4 µM (active) | 31.6 µM (active) | 31.6 µM (active) |  |  | 
O=C(CCCN1CCC(O)(c2ccc(Br)cc2)CC1)c1ccc(F)cc1 | 36.8 | 7.94 µM (active) | 5.62 µM (active) | 5.62 µM (active) |  |  | 
O=C(CCN1CCN2CCCC2C1)N1c2ccccc2Sc2ccc(Cl)cc21 (centres undefined) | 163 | 11.2 µM (active) | 10 µM (active) | 10 µM (active) |  |  | 
COc1ccc(-c2cc(C(F)F)nn2-c2ccc(S(N)(=O)=O)cc2)cc1F | 77 | 25.1 µM (active) | 14.1 µM (active) | 14.1 µM (active) |  |  | 
CN1CCC(N(Cc2cccs2)c2ccccc2)CC1 | 53.5 | 3.55 µM (active) | 3.16 µM (active) | 3.16 µM (active) |  |  | 
Clc1ccc2c(c1)CCc1cccnc1C2=C1CCNCC1 | 49.7 | 7.08 µM (active) | 7.94 µM (active) | 7.94 µM (active) |  |  | 
c1ccc(-c2ccc(C(c3ccccc3)n3ccnc3)cc2)cc1 (centres undefined) | 98.3 | 12.6 µM (active) | 14.1 µM (active) | 14.1 µM (active) |  |  | 
CN(C)CCn1nnnc1SCC1=C(C(=O)O)N2C(=O)[C@@H](NC(=O)Cc3csc(N)n3)[C@H]2SC1 | 40.8 | 17.8 µM (active) | 28.2 µM (active) | 28.2 µM (active) |  |  | 
CN1CCCN=C1COC(=O)C(O)(c1ccccc1)C1CCCCC1 (centres undefined) | 75.7 | 12.6 µM (active) | 12.6 µM (active) | 12.6 µM (active) |  |  | 
CCN(CC)CCOC(=O)C(Cc1cccc2ccccc12)CC1CCCO1 (centres undefined) | 78.5 | 12.6 µM (active) | 11.2 µM (active) | 11.2 µM (active) |  |  | 
Cc1cccc(CN2CCN(C(c3ccccc3)c3ccc(Cl)cc3)CC2)c1 (centres undefined) | 38.6 | 22.4 µM (active) | 22.4 µM (active) | 22.4 µM (active) |  |  | 
Cc1nc2n(c(=O)c1CCN1CCC(C(=O)c3ccc(F)cc3)CC1)CCS2 | 91.8 |  |  |  | inactive | inactive | inactive
COC1=C(OC)C(=O)C(CCCCCCCCCCO)=C(C)C1=O | 52 |  |  |  | inactive | inactive | inactive
C=C1c2cccc(O)c2C(O)=C2C(=O)[C@]3(O)C(O)=C(C(N)=O)C(=O)[C@@H](N(C)C)[C@@H]3[C@@H](O)[C@H]12 | 38.3 | 7.08 µM (active) | 6.31 µM (active) | 6.31 µM (active) |  |  | 
c1ccc(OCc2ccc(CCCN3CCOCC3)cc2)cc1 | 89.3 | 22.4 µM (active) | 20 µM (active) | 20 µM (active) |  |  | 
CN1CCC(Nc2ncc3ncnc(Nc4ccc(F)c(Cl)c4)c3n2)CC1 | 97.2 |  |  |  | inactive | inactive | inactive

SMILES | efficacy [1] [%] | AC50 [2] | AC50 [3] | AC50 [4] | outcome [3] | outcome [2] | outcome [4]
Cc1ccc2c(c1)c1c3n2CCNC3CCC1 (centres undefined) | 68.3 | 28.2 µM (active) | 28.2 µM (active) | 28.2 µM (active) |  |  | 
C[C@@H]1CCC[C@H](C)N1CCCC(O)(c1ccccc1)c1ccccn1 (some centres undefined) | 81.9 | 25.1 µM (active) | 22.4 µM (active) | 22.4 µM (active) |  |  | 
CC1=C(CC(=O)O)c2cc(F)ccc2/C1=C\c1ccc(S(C)=O)cc1 (centres undefined) | 55.9 |  |  |  | inactive | inactive | inactive
CO[C@@H]1[C@@H](OC)[C@H](C)[C@@](O)(CC(=O)O)O[C@H]1[C@H](C)[C@H]1O[C@@]2(CC[C@@](C)([C@H]3CC[C@@](C)([C@@H]4O[C@@H]([C@H]5O[C@](C)(O)[C@H](C)C[C@@H]5C)C[C@@H]4OC4C[C@H](OC)[C@@H](OC)[C@H](C)O4)O3)O2)C[C@H](O)[C@H]1C (some centres undefined) | -69.9 | 1.58 µM (active) | 1 µM (active) | 1 µM (active) |  |  | 
COc1ccc(/C=C/C(=O)c2ccc(OC)cc2OC)cc1 | 38.6 | 39.8 µM (active) |  | 39.8 µM (active) | inactive |  | 
NCc1ccccc1Sc1ccccc1CO | 118 | 39.8 µM (active) | 20 µM (active) | 20 µM (active) |  |  | 
CN1CCCCC1CCN1c2ccccc2Sc2ccc(S(C)=O)cc21 (centres undefined) | 68.6 | 7.08 µM (active) | 7.94 µM (active) | 7.94 µM (active) |  |  | 
CCCCNc1ccc(C(=O)OCCN(CC)CC)cc1 | 87.1 | 39.8 µM (active) | 22.4 µM (active) | 22.4 µM (active) |  |  | 
C/C(=C(/OCCOc1ccc(Cl)cc1)c1ccc(Cl)cc1Cl)n1ccnc1 | 81.6 | 39.8 µM (active) |  | 39.8 µM (active) | inactive |  | 
Cc1cc(C(C)(C)C)c(O)c(C)c1CC1=NCCN1 | 52 | 39.8 µM (active) |  | 39.8 µM (active) | inactive |  | 
CCN(CC)CCOc1ccc(/C(=C(\Cl)c2ccccc2)c2ccccc2)cc1 | -182 | 1.58 µM (active) | 1.26 µM (active) | 1.26 µM (active) |  |  | 
CN(C)CCOC1=Cc2ccccc2Sc2ccc(Cl)cc21 | 46.9 | 15.8 µM (active) | 12.6 µM (active) | 12.6 µM (active) |  |  | 
C[C@@H]1C[C@H]2[C@@H]3C[C@H](F)C4=CC(=O)C(Cl)=C[C@]4(C)[C@@]3(F)[C@@H](O)C[C@]2(C)[C@@]1(O)C(=O)CO | 76 | 39.8 µM (active) |  | 39.8 µM (active) | inactive |  | 
OC(CCCN1CCCCC1)(c1ccccc1)c1ccccc1 | 50.3 | 10 µM (active) | 7.94 µM (active) | 7.94 µM (active) |  |  | 
CCCCCCCCOc1ccccc1C(=O)Nc1ccc(C(=O)OCC[N+](C)(CC)CC)cc1 | -202 | 10 µM (active) | 2.51 µM (active) | 2.51 µM (active) |  |  | 
C[C@H]1C[C@H]2[C@@H]3CCC4=CC(=O)C=C[C@]4(C)[C@@]3(Cl)[C@@H](O)C[C@]2(C)[C@@]1(O)C(=O)CO | 103 | 25.1 µM (active) | 20 µM (active) | 20 µM (active) |  |  | 
C#CCN(C)CCCOc1ccc(Cl)cc1Cl | -19.7 | 39.8 µM (active) |  | 39.8 µM (active) | inactive |  | 
CCN1CCCC(OC(=O)C(c2ccccc2)c2ccccc2)C1 (centres undefined) | 26.3 | 25.1 µM (active) | 20 µM (active) | 20 µM (active) |  |  | 
[O-][n+]1ccccc1SSc1cccc[n+]1[O-] | 40.7 | 1.26 µM (active) | 1.26 µM (active) | 1.26 µM (active) |  |  | 
CCCCCCOC(=O)NC(=N)c1ccc(NCc2nc3cc(C(=O)N(CCC(=O)OCC)c4ccccn4)ccc3n2C)cc1 | 128 | 3.55 µM (active) | 3.16 µM (active) | 3.16 µM (active) |  |  | 
CCOc1ccccc1O[C@H](c1ccccc1)[C@H]1CNCCO1 | 89.3 | 14.1 µM (active) | 15.8 µM (active) | 15.8 µM (active) |  |  | 
Oc1cccc(-c2c3nc(c(-c4cccc(O)c4)c4ccc([nH]4)c(-c4cccc(O)c4)c4nc(c(-c5cccc(O)c5)c5ccc2[nH]5)CC4)C=C3)c1 | 82.1 | 20 µM (active) | 22.4 µM (active) | 22.4 µM (active) |  |  | 
Nc1c2c(nc3ccccc13)CCCC2 | 49.8 | 31.6 µM (active) | 31.6 µM (active) | 31.6 µM (active) |  |  | 
O=C1NCN(c2ccccc2)C12CCN(CCCC(c1ccc(F)cc1)c1ccc(F)cc1)CC2 | 83.4 | 1.41 µM (active) | 1.26 µM (active) | 1.26 µM (active) |  |  | 
CCN(CC)CCOC(=O)C(c1ccccc1)C1CCCCC1 (centres undefined) | -237 | 2.82 µM (active) | 1.58 µM (active) | 1.58 µM (active) |  |  | 

From PubChem BioAssay (NCATS)
